# Laboratory results: PubChem BioAssay (Tox21)
# Records with an inconclusive call do not appear. A call without a number means that no potency is given here. Calls of active or inactive are those of the source. Calls follow the shape of the dose curve; as a rule, active = well fitted cell-killing curve with a large enough effect in the repeat runs; inconclusive = weak or mixed curves, or effect the other way; inactive = no such curve, though single readings can be large or run the other way.
# Assay: qHTS assay to identify small molecule antagonists of the peroxisome proliferator-activated receptor gamma (PPARg) signaling pathway - cell viability counter screen (AID 743194); also: nearly all actives have a fitted effect of over 55% in size
# Conditions: PPARg-bla HEK293H viability, CellTiter-Glo luminescence, 17 h, co-treated with 50 nM rosiglitazone; series mostly up to 62.6 µM
# Excerpt: U.S. Tox21 Program National Center for Advancing Translational Sciences [NCATS] NIH Chemical Genomics Center [NCGC] U.S. Environmental Protection Agency [EPA] National Institutes of Environmental Health Sciences [NIEHS] National Toxicology Program [NTP] U.S. Food and Drug Administration [FDA] Tox21 Assay Overview: The peroxisome proliferator-activated receptors (PPARs) are lipid-activated transcription factors of the nuclear receptor superfamily with three distinct subtypes namely PPAR alpha, PPAR delta (also called PPAR beta) and PPAR gamma (PPARg). All these subtypes heterodimerize with Retinoid X receptor (RXR) and these heterodimers regulate transcription of various genes. PPAR-gamma receptor (glitazone receptor) is involved in the regulation of glucose and lipid metabolism. To identify the compounds that activate PPAR-gamma signaling, GeneBLAzer PPAR gamma UAS-bla HEK293H cell line (Invitrogen, Carlsbad, CA, USA) containing a beta-lactamase reporter gene under the control of an Upstream Activator Sequence (UAS) was used to screen the Tox21 compound library. The cytotoxicity of the Tox21 compound library against the PPARg-bla cell line was tested in parallel by measuring the cell viability using CellTiter-Glo assay in the same wells.
# Tox21 Assay Protocol Summary: PPARg-bla cells were dispensed at 3000 cells/5uL/well in 1536-well black wall/clear bottom plates using a Multidrop Combi (Thermo Fisher Scientific, Waltham, MA) dispenser. After the assay plates were incubated at 37 C and 5% CO2 for 5 h, 23 nL of compounds dissolved in DMSO, positive controls or DMSO only was transferred to the assay plate by a Pintool station (Kalypsys, San Diego, CA), followed by addition of 1ul Rosiglitazone (50 nM, final concentration in the wells). The assay plates were incubated at 37 C for 17 h, and then 1 uL of LiveBLAzerTM B/G FRET substrate was added using a Bioraptr Flying Reagent Dispenser (FRD) workstation (Beckman Coulter, Indianapolis, IN, USA). The assay plates were incubated at room temperature for 1 h and fluorescence intensity was measured by an Envision plate reader (PerkinElmer, Shelton, CT). For cell viability readout that measures cytotoxicity, 4 ul/well of CellTiter-Glo reagent was added into the assay plates using a Flying Reagent Dispenser. After 30 min incubation at room temperature, the luminescence intensity in the plates was measured using a ViewLux plate reader (PerkinElmer).
# Potency is read from the fitted curve at half-maximal effect.
row,SMILES,Potency
1,CC(C)(O)c1ccc(CNC(=O)c2cccnc2Oc2ccc3nonc3c2)cc1,inactive
2,Cc1ccc(CO)cc1,inactive
3,Oc1cccc(O)c1O,inactive
4,NC(=O)c1ccncc1,inactive
5,N#CCCN(CCO)CCO,inactive
6,C[C@H]1C[C@H](O)c2ccsc2S1(=O)=O,inactive
7,C=C1c2cccc(O)c2C(O)=C2C(=O)[C@]3(O)C(O)=C(C(N)=O)C(=O)[C@@H](N(C)C)[C@@H]3[C@@H](O)[C@H]12,inactive
8,Oc1cccc(Nc2ccccc2)c1,inactive
9,CCOC(C)=O,inactive
10,CNC(=O)c1cnn(-c2nc(N)c3ncn([C@@H]4O[C@H](CO)[C@@H](O)[C@H]4O)c3n2)c1,inactive
11,CC(=O)OCCN(CCOC(C)=O)c1ccc(N=Nc2ccc([N+](=O)[O-])cc2C#N)cc1,inactive
12,CCCCCCCCC(CCCCCC)C(=O)O (stereo not given),38.9 µM (active)
13,CC(=O)[C@H]1[C@H](C#N)C[C@H]2[C@@H]3CC=C4C[C@@H](O)CC[C@]4(C)[C@H]3CC[C@@]21C,inactive
14,OC1(c2ccccc2)CCNCC1,inactive
15,CC(=O)Nc1cc(S(=O)(=O)O)cc2cc(S(=O)(=O)O)c(N=Nc3ccccc3)c(O)c12,inactive
16,C[C@@H]1CN(CCCn2c3ccccc3c3ccccc32)C[C@H](C)N1,23.7 µM (active)
17,CC=C(Cl)Cl,inactive
18,CC(CCC(=O)O)C(=O)O (stereo not given),inactive
19,CCOc1cccc(-n2cc(C(=O)N3CCN(c4cc(C(=O)O)c5ccccc5c4)CC3)nc2-c2ccc(C)cc2)c1,18.6 µM (active)
20,CCCCOc1ccc(OCCCN2CCOCC2)cc1,inactive

row,SMILES,Potency
1,CC(C)(C)CC(=O)OCC(=O)[C@@]1(O)CC[C@H]2[C@@H]3CCC4=CC(=O)C=C[C@]4(C)[C@H]3[C@@H](O)C[C@@]21C,inactive
2,COc1cc(Nc2c(C#N)cnc3cc(OCCCN4CCN(C)CC4)c(OC)cc23)c(Cl)cc1Cl,21.1 µM (active)
3,O=C(O)C[C@H](NC(=O)OCc1ccccc1)C(=O)O,inactive
4,COC(=O)CCS,inactive
5,CCCCC(CC)CN (stereo not given),inactive
6,O=C(O)CCC(=O)C(=O)O,inactive
7,Cc1ccc(C(C)(C)O)cc1,inactive
8,CCCCCCCCCI,inactive
9,CC1=C(CC=O)C(C)(C)CCC1,inactive
10,O=C(CCCN1CC=C(n2c(=O)[nH]c3ccccc32)CC1)c1ccc(F)cc1,inactive
11,CCOC(=O)C1=C(C)NC(C)=C(C(=O)OC)C1c1cccc(Cl)c1Cl (stereo not given),inactive
12,CCOC(=O)c1ccc(OCCN2C[C@H](O)[C@@H](O)[C@H](O)[C@H]2CO)cc1,inactive
13,C1COC1,inactive
14,CCC(C)(C)OC,inactive
15,COc1ccccc1Oc1c(NS(=O)(=O)c2ccc(C(C)(C)C)cc2)nc(-c2ncccn2)nc1OCCO,inactive
16,CC(C)Nc1cccnc1N1CCN(C(=O)c2cc3cc(NS(C)(=O)=O)ccc3[nH]2)CC1,inactive
17,O=C(OC(=O)c1ccccc1)c1ccccc1,inactive
18,O=C1c2ccccc2C(=O)c2c(O)c(O)cc(O)c21,inactive
19,CCCCCCCCOc1ccc(C(=O)O)cc1,inactive
20,CC1=C(Br)C(=O)C(Br)=C/C1=C(/c1ccccc1S(=O)(=O)O)c1cc(Br)c(O)c(Br)c1C,inactive
